Bioassay records (PubChem)
Most compounds without a hit are left out; they make up all but 0.87% or so of the library.
EPAC2 antagonist: antagonists of human EPAC2; Potency, µM (top dose mostly 114 µM), without a hit: at the top dose activity, negative = inhibition, actives largely listed as inhibitors; 360,000 tested, 0.18% active; AID 720708; EPAC2 GEF exchange of Rap1B-BODIPY-GDP, fluorescence; further: potency means the concentration at half of the fitted maximal effect; on the % scale 0 is the no-effect control and ±100 the full control effect; nearly all actives have a fitted effect of over 45% in size
Target sequence (Q8WZA2 whole entry, looked up): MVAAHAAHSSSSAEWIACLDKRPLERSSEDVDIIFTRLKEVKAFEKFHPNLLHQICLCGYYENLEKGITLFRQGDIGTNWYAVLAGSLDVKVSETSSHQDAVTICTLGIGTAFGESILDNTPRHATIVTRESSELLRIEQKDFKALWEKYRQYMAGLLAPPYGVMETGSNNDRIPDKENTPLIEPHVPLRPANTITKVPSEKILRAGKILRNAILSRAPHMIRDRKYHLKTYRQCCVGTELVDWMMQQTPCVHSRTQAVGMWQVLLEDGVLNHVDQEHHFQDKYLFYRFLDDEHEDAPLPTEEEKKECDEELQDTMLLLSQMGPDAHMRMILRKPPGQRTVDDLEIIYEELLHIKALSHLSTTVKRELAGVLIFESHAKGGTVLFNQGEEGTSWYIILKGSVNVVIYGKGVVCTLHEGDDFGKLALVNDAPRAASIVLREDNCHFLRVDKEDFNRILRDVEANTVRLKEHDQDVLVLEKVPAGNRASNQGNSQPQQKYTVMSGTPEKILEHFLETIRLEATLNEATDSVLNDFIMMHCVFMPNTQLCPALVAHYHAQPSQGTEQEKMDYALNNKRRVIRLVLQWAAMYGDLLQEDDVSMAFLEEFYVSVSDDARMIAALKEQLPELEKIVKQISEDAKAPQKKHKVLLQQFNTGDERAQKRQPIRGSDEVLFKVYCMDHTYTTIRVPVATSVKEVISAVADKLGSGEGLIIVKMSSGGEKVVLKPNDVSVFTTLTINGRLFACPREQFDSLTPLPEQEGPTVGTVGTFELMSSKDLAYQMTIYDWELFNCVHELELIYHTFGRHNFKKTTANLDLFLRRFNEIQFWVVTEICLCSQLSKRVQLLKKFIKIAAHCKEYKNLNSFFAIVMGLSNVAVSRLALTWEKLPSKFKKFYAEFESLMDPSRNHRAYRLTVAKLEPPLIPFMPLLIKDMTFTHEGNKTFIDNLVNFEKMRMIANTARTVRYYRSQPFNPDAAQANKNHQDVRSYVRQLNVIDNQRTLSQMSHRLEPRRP
FBPA coupling cs: inhibits coupling enzyme system, counter-screen for aldolase hits. 290,000 tested, 0.67% active. coupling enzyme system counterscreen, AmpLite Red fluorescence. activity change, negative = inhibition, % at 58.2 µM, hits read low; in the data active means activity change below about -30%; further: on the % scale 0 is the no-effect control and ±100 the full control effect
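Final compound at 57.5 uM, incubated 10 min at RT with coupling enzyme reagent (glyceraldehyde-3-phosphate), then 20 min with substrate and AmpLite Red detection. Fluorescence read at 525/598 nm; tests interference with the coupling assay, not aldolase inhibition.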
USP1-UAF1 inh: blocks the human USP1/UAF1 deubiquitinase complex; O94782; recombinant USP1/UAF1, Ub-Rhodamine cleavage fluorescence; Potency, µM (series often up to 57.1 µM), for inactives: at the top dose activity change, negative = inhibition, hits mostly inhibitors; 390,000 tested, 0.23% active; further: potency means the concentration at half of the fitted maximal effect; on the % scale 0 is the no-effect control and ±100 the full control effect; nearly all actives have a fitted effect of over 60% in size
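USP1/UAF1 complex (1 nM) preincubated 15 min at room temperature with compound, then Ub-Rho substrate (150 nM final) added. Kinetic fluorescence at 480/540 nm over 6 reads at 60 s intervals; 50 mM HEPES pH 7.8, 0.5 mM EDTA, 0.1 mg/ml BSA, 1 mM TCEP, 0.01% Tween-20.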
EPAC2 agonist: activates human EPAC2 exchange factor; EPAC2 activation, biochemical qHTS; response scale: 100% = 6.5 mM cAMP response; Potency, µM (top dose mostly 154 µM), for inactives: at the highest dose activation, usual class: activators; 360,000 tested, 0.079% active; further: potency means the concentration at half of the fitted maximal effect; nearly all actives have a fitted effect of over 50% in size
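In this primary screen, activation is scored as increased exchange of BODIPY-GDP from Rap1B by 100 nM EPAC2, with 50 uM GDP as competitor. Signal is normalized to the 6.5 mM cAMP agonist control.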
EPAC1 agonist: agonists of human EPAC1; Potency, µM (top dose mostly 154 µM), inactives show at the highest dose activation, actives largely listed as activators; EPAC1 agonist qHTS, biochemical assay; response scale: 100% = response to 6.5 mM cAMP; 360,000 tested, 0.073% active; O95398; further: potency means the concentration at half of the fitted maximal effect; nearly all actives have a fitted effect of over 60% in size
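EPAC1 100 nM, Rap1B–BODIPY-GDP 250 nM, unlabeled GDP 50 uM; compound titration; 5 min RT; kinetic read ex480/em540 at 5-min intervals ×30 min; data normalized to 6.5 mM cAMP agonist control.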
EPAC1 antagonist: antagonists of human EPAC1 | O95398 | EPAC1 GEF assay, Rap1b-BODIPY-GDP exchange fluorescence | Potency, µM (doses to about 115 µM), without a hit: top-dose activity change, negative = inhibition, actives largely listed as inhibitors | 360,000 tested, 0.14% active | AID 720709;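 further: potency means the concentration at half of the fitted maximal effect; plate controls were vehicle for no effect and positive control for full effect; nearly all actives have a fitted effect of over 50% in size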
* hit, by the source's call; i = inactive; ? = inconclusive; . = not tested or not shown; ! = not confirmed by another sample; [ ] = dose if it differs, or a comment. Unless noted, the call rests on the fitted dose curve; in most records, active means well fitted curve in the direction sought with a large enough effect; inconclusive means small, poorly fitted or top-dose-only effect, or another doubt; inactive means no such curve, though single readings can be large; an effect the other way counts as inactive or inconclusive.

SMILES | EPAC2 antagonist | FBPA coupling cs | USP1-UAF1 inh | EPAC2 agonist | EPAC1 agonist | EPAC1 antagonist
CCN1c2ccccc2N(C)C1(C)c1ccccc1 (stereo not given) | 2% | -53* | ? | 13% | -1% | 29%
Cc1[nH][nH]c(=O)c1C(c1c(C)[nH][nH]c1=O)c1cn(Cc2ccccc2Cl)c2ccccc12 | -4% | -43* | 28µM* | -6% | 11% | ?
Cc1ccc2c(c1)c1c3n2CCN(C(=O)C2CC2)C3CCC1 (stereo not given) | ? | -36* | -21% | 3% | 5% | -8%
CN(C)S(=O)(=O)c1ccc(C(=O)Nc2ccccc2[N+](=O)[O-])cc1 | -1% | -1 | -19% | -2% | 2% | 1%
COCCCNC(=O)CCCN1C(=O)CCn2nc(-c3cccn3C)cc21 | . | . | -33% | . | . | .
COc1ccc(S(=O)(=O)Nc2cc(Sc3ncn[nH]3)c(O)c3ccccc23)cc1 | . | -58* | . | . | . | .
COc1ccc(C(=O)O)c(O)c1OC | . | -1 | . | . | . | .
O=C(CS(=O)(=O)c1ccc(F)cc1)N1CCOCC1 | 15% | . | -20% | 6% | 1% | -1%
CCCC(=Nc1ccc(N)cc1)C1=C(O)C(C(=O)OC)C(C)(C)CC1=O (stereo not given) | 7% | -41* | ? | -7% | 4% | 4%
CC(CC(=O)Nc1ccc2c(c1)c(=O)n(C)n2Cc1cccc(C(F)(F)F)c1)C(F)(F)F (stereo not given) | 2% | . | . | -11% | -13% | -5%
Cc1ccc(S(=O)(=O)NCCSc2nncn2C)cc1 | 6% | 0 | -23% | -4% | 0% | 15%
CN(CC(=O)Nc1ccccc1C(F)(F)F)C(=O)c1cc(-c2cccs2)nn1-c1ccccc1 | -2% | . | -28% | 3% | 112µM* | -9%
O=C1c2cccc3c(N4CCCCC4)ccc(c23)C(=O)N1c1ccccc1O | 1% | -3 | 28µM* | 100µM* | ? | 4%
COc1cc(NC(C)CCCN)c2ncccc2c1Oc1ccccc1 (stereo not given) | -8% | -30* | -23% | 0% | -2% | -1%
O=c1[nH]c2ccccc2nc1N1CCOCC1 | 15% | 4 | -16% | -4% | 5% | 14%
CC1=CC(C)(C)N(C(=O)c2ccc(F)cc2)c2cc3c(cc21)OCO3 | 50µM* | -14 | -24% | 10% | 11% | -20%
COc1ccc(-c2c(-c3cc(OC)cc(OC)c3)n(C)c3ccc(Br)cc23)cc1 | 7% | . | -26% | 8% | -1% | 6%
N#C/C(=C\c1cn(CCOc2ccccc2F)c2ccccc12)C(=O)NCc1cccs1 | -19% | 3 | -4% | -3% | 1% | -6%
NC(=O)c1ccc(N=C2C(=O)Nc3ccc([N+](=O)[O-])cc32)cc1 | ? | -30* | 14µM* | 5% | 3% | ?
COc1ccc(CNc2ccncc2)c(OC)c1OC | 5% | . | -11% | 3% | 5% | -2%
COc1ccccc1CCn1cnc(C)c1CC(C)C | 3% | . | . | 8% | -15% | -15%
S=C(Nc1ccc(Cl)c(Cl)c1)NC1CCCCC1 | -16% | -3 | -13% | 16% | 21% | -29%
CC(=O)NC1N=C(C)N(c2ccccc2)C1=O (stereo not given) | -6% | -78* | -8% | 11% | 6% | -2%
CCOc1ccc(N)cc1OC | -1% | -33* | -20% | 0% | 5% | 1%
O=C1C2=C(S[C@@H]3O[C@H](CO)[C@@H](O)[C@H](O)[C@H]3O2)C(=O)c2ccccc21 | . | -40* | . | . | . | .
SMILES | EPAC2 antagonist | FBPA coupling cs | USP1-UAF1 inh | EPAC2 agonist | EPAC1 agonist | EPAC1 antagonist
CC(=O)[C@@H]1[C@@H]2C(=O)N(Cc3ccccc3)C(=O)[C@@H]2C2c3ccccc3C=CN21 (stereo not given in full) | -1% | -33* | 18µM* | 2% | 5% | 3%
COc1ccccc1/C=N/n1cnnc1 | -6% | 1 | ? | 8% | 17% | -16%
COCCOC(=O)c1[nH]c2c(c1C)C(=O)C(C(=O)OC)C(C)C2 (stereo not given) | 4% | -36* | -11% | 14% | -4% | 1%
O=C(CSc1nnc(-c2ccco2)c(-c2ccco2)n1)Nc1ccccc1 | -5% | -30* | -14% | 7% | 0% | ?
COc1cc2c(C#N)c(N3CCN(c4ccccc4OC)CC3)nc(N)c2c(N)n1 | -22%[57.1 µM] | -52* | -6% | 14% | 17% | -6%
O=c1[nH]cc(N=Cc2cc(Cl)cc(Cl)c2O)c(=O)[nH]1 | -17% | 2 | ? | -8% | 100µM* | -6%
CC(=O)OCCCNc1cc(Sc2nc3ccccc3s2)c2nonc2c1[N+](=O)[O-] | 2% | -35* | -18% | 11% | 4% | 4%
CCc1nc(-c2ccccc2)c2ccccn12 | 10% | -43* | 3% | 7% | 4% | -3%
O=S(=O)(Nc1cc(Sc2cccc3cccnc23)c(O)c2ccccc12)c1ccc(F)cc1 | -6% | -53* | -23% | 13% | 18% | -4%
Fc1cccc(Cl)c1C1Nc2cccc3cccc(c23)N1 | ? | 0 | -17% | 6% | 0% | -17%
Cc1cc(C(=O)c2cccs2)c(N)s1 | -1% | 0 | -27% | -1% | 2% | 1%
CCOC(=O)/C(=C\C=C1/Sc2cc(OCC)c(OCC)cc2N1CC)C(C)=O | 23% | -8 | 25µM* | 2% | ? | 9%
CCOC(=O)c1ccccc1NC(=O)c1ccccc1NS(C)(=O)=O | 0% | -1 | -7% | 5% | 11% | -4%
CCCCCCCCCCCCN1[C@@H](CC(=O)O)c2cc(C(F)(F)F)ccc2S1(=O)=O | ? | . | ? | -12% | -39% | 79µM*
COc1cccc(CN2CC(O)=C(c3nc(-c4ccc(Cl)cc4)cs3)C2=N)c1 | 10% | -3 | -12% | 6.3µM* | -14% | 2%
CCC(=O)N1CCc2cc(OC)c(OC)cc2C1COc1ccc(F)cc1 (stereo not given) | 14µM* | 0 | -8% | 11% | 6% | 8%
